Source: the supplement of paper PMC8728848
Shown is part of a subset that was picked to be rich in the strongest signals.

Tests used:
Test in all cases: glycan array binding signal (z-score within array); higher = stronger binding
Details in all cases: glycan notation: IUPAC condensed, linker removed
[1] = target: Fuc(a1-2)Gal(b1-3)GlcNAc(b1-2)Man(a1-3)[Fuc(a1-2)Gal(b1-3)GlcNAc(b1-2)Man(a1-6)]Man(b1-4)GlcNAc(b1-4)GlcNAc
Outline: (§1)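 Columns mapping to the same glycan were averaged after glycan names were converted to IUPAC-condensed notation. The data come from 3228 arrays in the Consortium for Functional Glycomics database, limited to those with an available protein sequence. Binding is reported as a within-array Z-score averaged across arrays of one protein sequence and across linkers.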

[2] = target: Fuc(a1-2)Gal(b1-3)[Fuc(a1-4)]GlcNAc(b1-2)Man(a1-3)[Fuc(a1-2)Gal(b1-3)[Fuc(a1-4)]GlcNAc(b1-2)Man(a1-6)]Man(b1-4)GlcNAc(b1-4)[Fuc(a1-6)]GlcNAc(b1-4)[Fuc(a1-6)]GlcNAc
Outline: as §1

[3] = target: Fuc(a1-2)Gal(b1-4)GlcNAc(b1-2)Man(a1-3)[Fuc(a1-2)Gal(b1-4)GlcNAc(b1-2)Man(a1-6)]Man(b1-4)GlcNAc(b1-4)GlcNAc
Outline: as §1

[4] = target: Fuc(a1-2)Gal(b1-4)[Fuc(a1-3)]GlcNAc(b1-3)GalNAc
Outline: as §1

[5] = target: Fuc(a1-2)[Gal(a1-3)]Gal(b1-3)GalNAc(b1-3)Gal(a1-4)Gal(b1-4)Glc
Outline: as §1

[6] = target: Fuc(a1-2)[Gal(a1-3)]Gal(b1-3)GlcNAc(b1-2)Man(a1-3)[Fuc(a1-2)[Gal(a1-3)]Gal(b1-3)GlcNAc(b1-2)Man(a1-6)]Man(b1-4)GlcNAc(b1-4)[Fuc(a1-6)]GlcNAc
Outline: as §1

[7] = target: Fuc(a1-2)[GalNAc(a1-3)]Gal(b1-3)GalNAc(a1-3)[Fuc(a1-2)]Gal(b1-4)GlcNAc
Outline: as §1

[8] = target: Fuc(a1-2)[GalNAc(a1-3)]Gal(b1-3)GlcNAc(b1-2)Man(a1-3)[Fuc(a1-2)[GalNAc(a1-3)]Gal(b1-3)GlcNAc(b1-2)Man(a1-6)]Man(b1-4)GlcNAc(b1-4)GlcNAc
Outline: as §1

[9] = target: Fuc(a1-2)[GalNAc(a1-3)]Gal(b1-4)GlcNAc(b1-2)Man
Outline: as §1

[10] = target: Fuc(a1-2)[GalNAc(a1-3)]Gal(b1-4)GlcNAc(b1-6)GalNAc
Outline: as §1

[11] = target: Fuc(a1-3)[Gal(b1-4)]GlcNAc(b1-6)GalNAc
Outline: as §1

Fuc(b1-3)GlcNAc = target: Fuc(b1-3)GlcNAc
Outline: as §1

Gal(a1-3)Gal = target: Gal(a1-3)Gal
Outline: as §1

[12] = target: Gal(a1-3)Gal(b1-4)[Fuc(a1-3)]GlcNAc
Outline: as §1

[13] = target: Gal(a1-4)Gal(b1-4)GlcNAc(b1-2)Man(a1-3)[Gal(a1-4)Gal(b1-4)GlcNAc(b1-2)Man(a1-6)]Man(b1-4)GlcNAc(b1-4)GlcNAc
Outline: as §1

[14] = target: Gal(b1-3)GlcNAc(b1-3)Gal(b1-4)GlcNAc(b1-3)Gal(b1-4)GlcNAc(b1-2)[Gal(b1-3)GlcNAc(b1-3)Gal(b1-4)GlcNAc(b1-3)Gal(b1-4)GlcNAc(b1-6)]Man(a1-6)[Gal(b1-3)GlcNAc(b1-3)Gal(b1-4)GlcNAc(b1-3)Gal(b1-4)GlcNAc(b1-2)Man(a1-3)]Man(b1-4)GlcNAc(b1-4)[Fuc(a1-6)]GlcNAc
Outline: as §1

[15] = target: Gal(b1-3)GlcNAc(b1-3)GalNAc
Outline: as §1

[16] = target: Gal(b1-3)[Neu5Ac(a2-6)]GlcNAc(b1-4)Gal(b1-4)Glc
Outline: as §1

Gal(b1-4)Gal = target: Gal(b1-4)Gal
Outline: as §1

[17] = target: Gal(b1-4)GlcNAc(b1-2)Man(a1-3)[Gal(b1-4)GlcNAc(b1-2)Man(a1-6)]Man(b1-4)GlcNAc(b1-4)[Fuc(a1-6)]GlcNAc
Outline: as §1

[18] = target: Gal(b1-4)GlcNAc(b1-2)[Gal(b1-4)GlcNAc(b1-4)]Man(a1-3)[GlcNAc(b1-4)][Gal(b1-4)GlcNAc(b1-2)[Gal(b1-4)GlcNAc(b1-6)]Man(a1-6)]Man(b1-4)GlcNAc(b1-4)GlcNAc
Outline: as §1

[19] = target: Gal(b1-4)GlcNAc(b1-3)Gal(b1-3)GlcNAc
Outline: as §1

[20] = target: Gal(b1-4)GlcNAc(b1-3)Gal(b1-4)GlcNAc(b1-2)Man(a1-3)[Gal(b1-4)GlcNAc(b1-3)Gal(b1-4)GlcNAc(b1-2)Man(a1-6)]Man(b1-4)GlcNAc(b1-4)[Fuc(a1-6)]GlcNAc
Outline: as §1

[21] = target: Gal(b1-4)GlcNAc(b1-3)Gal(b1-4)GlcNAc(b1-2)[Gal(b1-4)GlcNAc(b1-3)Gal(b1-4)GlcNAc(b1-6)]Man(a1-6)[Gal(b1-4)GlcNAc(b1-3)Gal(b1-4)GlcNAc(b1-2)Man(a1-3)]Man(b1-4)GlcNAc(b1-4)GlcNAc
Outline: as §1

[22] = target: Gal(b1-4)GlcNAc(b1-3)Gal(b1-4)GlcNAc(b1-2)[Gal(b1-4)GlcNAc(b1-3)Gal(b1-4)GlcNAc(b1-6)]Man(a1-6)[Gal(b1-4)GlcNAc(b1-3)Gal(b1-4)GlcNAc(b1-2)Man(a1-3)]Man(b1-4)GlcNAc(b1-4)[Fuc(a1-6)]GlcNAc
Outline: as §1

[23] = target: Gal(b1-4)GlcNAc(b1-3)Gal(b1-4)GlcNAc(b1-3)Gal(b1-4)GlcNAc(b1-3)Gal(b1-4)GlcNAc(b1-2)Man(a1-3)[Gal(b1-4)GlcNAc(b1-3)Gal(b1-4)GlcNAc(b1-3)Gal(b1-4)GlcNAc(b1-3)Gal(b1-4)GlcNAc(b1-2)Man(a1-6)]Man(b1-4)GlcNAc(b1-4)GlcNAc
Outline: as §1

[24] = target: Gal(b1-4)GlcNAc(b1-3)[GlcNAc(b1-6)]Gal(b1-4)GlcNAc
Outline: as §1

[25] = target: Gal3S(b1-3)[Fuc(a1-4)]GlcNAc
Outline: as §1

Gal6S(b1-3)GlcNAc6S = target: Gal6S(b1-3)GlcNAc6S
Outline: as §1

Gal6S(b1-4)GlcNAc = target: Gal6S(b1-4)GlcNAc
Outline: as §1

[26] = target: GalNAc(b1-4)GlcNAc(b1-2)Man(a1-3)[GalNAc(b1-4)GlcNAc(b1-2)Man(a1-6)]Man(b1-4)GlcNAc(b1-4)GlcNAc
Outline: as §1

GalNAc3S(b1-4)GlcNAc = target: GalNAc3S(b1-4)GlcNAc
Outline: as §1

[27] = target: GlcNAc(b1-2)Man(a1-3)[GlcNAc(b1-2)Man(a1-6)]Man(b1-4)GlcNAc(b1-4)GlcNAc
Outline: as §1

[28] = target: GlcNAc(b1-3)Gal(b1-4)GlcNAc(b1-3)Gal(b1-4)GlcNAc(b1-3)Gal(b1-4)GlcNAc(b1-2)Man(a1-3)[GlcNAc(b1-3)Gal(b1-4)GlcNAc(b1-3)Gal(b1-4)GlcNAc(b1-3)Gal(b1-4)GlcNAc(b1-2)Man(a1-6)]Man(b1-4)GlcNAc(b1-4)GlcNAc
Outline: as §1

[29] = target: GlcNAc(b1-3)[GlcNAc(b1-6)]GalNAc
Outline: as §1

[30] = target: GlcNAc(b1-4)GlcNAc(b1-4)GlcNAc(b1-4)GlcNAc(b1-4)GlcNAc
Outline: as §1

[31] = target: Man(a1-2)Man(a1-3)[Man(a1-2)Man(a1-6)]Man
Outline: as §1

[32] = target: Man(a1-2)Man(a1-3)[Man(a1-6)]Man(a1-6)[Man(a1-2)Man(a1-3)]Man(b1-4)GlcNAc(b1-4)GlcNAc
Outline: as §1

[33] = target: Neu5Ac(a2-3)Gal(b1-4)GlcNAc(b1-2)Man(a1-3)[GlcNAc(b1-4)][Neu5Ac(a2-3)Gal(b1-4)GlcNAc(b1-2)Man(a1-6)]Man(b1-4)GlcNAc(b1-4)GlcNAc
Outline: as §1

[34] = target: Neu5Ac(a2-3)Gal(b1-4)GlcNAc(b1-2)Man(a1-3)[Neu5Ac(a2-6)Gal(b1-4)GlcNAc(b1-2)Man(a1-6)]Man(b1-4)GlcNAc(b1-4)GlcNAc
Outline: as §1

[35] = target: Neu5Ac(a2-3)Gal(b1-4)GlcNAc(b1-3)[Neu5Ac(a2-3)Gal(b1-4)GlcNAc(b1-6)]GalNAc
Outline: as §1

[36] = target: Neu5Ac(a2-3)Gal(b1-4)[Fuc(a1-3)]GlcNAc(b1-3)Gal(b1-4)GlcNAc
Outline: as §1

Neu5Ac(a2-6)Gal(b1-4)Glc = target: Neu5Ac(a2-6)Gal(b1-4)Glc
Outline: as §1

[37] = target: Neu5Ac(a2-6)GalNAc(b1-4)GlcNAc6S
Outline: as §1

[38] = target: Neu5Ac(a2-8)Neu5Ac(a2-8)Neu5Ac(a2-3)Gal(b1-4)Glc
Outline: as §1

[39] = target: Neu5Ac(a2-8)Neu5Gc(a2-3)Gal(b1-4)GlcNAc
Outline: as §1

[40] = target: Neu5Gc(a2-8)Neu5Ac(a2-3)Gal(b1-4)GlcNAc
Outline: as §1

[41] = target: Neu5Gc(a2-8)Neu5Gc(a2-3)Gal(b1-4)GlcNAc(b1-3)Gal(b1-4)GlcNAc
Outline: as §1

B1: PX14375l-pdi-526-25-526 (Parabacteroides distasonis) (protein)
chain: DEEPKSTLTDVAYYKTQSQMESNVNYLYRTGAIGSYVDFGSAYIGPFASIQEELTGYFSNSYEGQEIVCRYTRELTRQQNTMQLASKMDKVWDDCYRGINVANGAIKHMPEVPMDQATADRLTAEAKFFRAFNYFYLVKTFGAVPFYTDPYELAENMELPRTETSTIYNQIESDLKDAMNVLPEATFAANGHRITKYVAAMTLTDVYMYQHKYAEAAETVRIVVNSNHKLTTNDDLAMNSAFNKLRSTDDLDEAIYAYEYDNQISPSNWLPTYAFDGDASSNGLFGTYAITQKVHGPNDRYLNIYESNDLRRQPNQFYHWTYTNPKTGKVWNSVGNAACCWYYYDEDALLTTGRGTKDWNVYRYAEALLDAAESIAQSTGVTAEAAGYLAQVKARANMEGKTAAEIASSLQSMGKQAFIEECWTERLRELPLEFKMWDMCVRTGMFPNISETTPGQVTYIPLVGAKNASGATIKESDLLWPLSVNEIQRNPSLTQNEGYSAK
- glycan array binding signal (z-score) [1]: -0.052
- glycan array binding signal (z-score) [2]: 0.236
- glycan array binding signal (z-score) [3]: 3.23
- glycan array binding signal (z-score) [4]: 3.32
- glycan array binding signal (z-score) [5]: -0.21
- glycan array binding signal (z-score) [6]: 0.373
- glycan array binding signal (z-score) [7]: -0.255
- glycan array binding signal (z-score) [8]: 2.42
- glycan array binding signal (z-score) [9]: -0.233
- glycan array binding signal (z-score) [10]: -0.22
- glycan array binding signal (z-score) [11]: 2.66
- glycan array binding signal (z-score) (Fuc(b1-3)GlcNAc): -0.225
- glycan array binding signal (z-score) (Gal(a1-3)Gal): -0.181
- glycan array binding signal (z-score) [12]: -0.3
- glycan array binding signal (z-score) [13]: 1.19
- glycan array binding signal (z-score) [14]: 8.4
- glycan array binding signal (z-score) [15]: -0.323
- glycan array binding signal (z-score) [16]: -0.125
- glycan array binding signal (z-score) (Gal(b1-4)Gal): -0.301
- glycan array binding signal (z-score) [17]: 0.272
- glycan array binding signal (z-score) [18]: 3.87
- glycan array binding signal (z-score) [19]: -0.16
- glycan array binding signal (z-score) [20]: 4.03
- glycan array binding signal (z-score) [21]: 4.11
- glycan array binding signal (z-score) [22]: 0.091
- glycan array binding signal (z-score) [23]: 16.7
- glycan array binding signal (z-score) [24]: -0.154
- glycan array binding signal (z-score) [25]: -0.094
- glycan array binding signal (z-score) (Gal6S(b1-3)GlcNAc6S): 9.53
- glycan array binding signal (z-score) (Gal6S(b1-4)GlcNAc): -0.026
- glycan array binding signal (z-score) [26]: -0.068
- glycan array binding signal (z-score) (GalNAc3S(b1-4)GlcNAc): -0.071
- glycan array binding signal (z-score) [27]: -0.225
- glycan array binding signal (z-score) [28]: -0.168
- glycan array binding signal (z-score) [29]: -0.1
- glycan array binding signal (z-score) [30]: -0.095
- glycan array binding signal (z-score) [31]: -0.022
- glycan array binding signal (z-score) [32]: -0.236
- glycan array binding signal (z-score) [33]: -0.214
- glycan array binding signal (z-score) [34]: -0.134
- glycan array binding signal (z-score) [35]: -0.205
- glycan array binding signal (z-score) [36]: 0.129
- glycan array binding signal (z-score) (Neu5Ac(a2-6)Gal(b1-4)Glc): 0.019
- glycan array binding signal (z-score) [37]: 0.114
- glycan array binding signal (z-score) [38]: -0.12
- glycan array binding signal (z-score) [39]: 2.74
- glycan array binding signal (z-score) [40]: -0.206
- glycan array binding signal (z-score) [41]: -0.201
